Results published in the supplement of paper PMC6555819.

These sequences were tested on PPARg:RXRa 90nM:30nM, anti-RXR (NR concentration 90 nM, RXRa partner concentration 30 nM) (assay: PBM binding z-score (relative to random genomic background probes); higher = stronger binding; sequences stand for … in GC…GCGATTGACAGCGTAGAATGAAGG).
Method in brief: (§1)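 Binding z-scores were set against random background probes. The data came from custom Agilent 4×180K protein-binding microarrays carrying double-stranded probes with 34-nt variable regions, incubated 1 h with ligand-free nuclear receptor dimers. Partner-specific antibodies detected binding, and scanned fluorescence was regression-normalized.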

Sequence | PBM binding z-score
TCTTGTAGATCAAGCAGGTTAATAAAGCCTGAGT | 1.6
CCAGACAGGTGAAAGGTACCTCAGTCTGGTACGC | 4.17
CGTCCAAGGGCATAGGAGGTCAGTGAAGACAGAT | 0.667
CAAACTAGGTCACGATAGGTCAAAGTCGAATGAC | 7.79
TCTCGGAGGACACCAAGGTCAGAGCTTTCCAGAG | 1.76
TCATATAGGTAAAGGTGAAAGGCGAACGATATGA | 4.93
CGAACGAGGGCATGAGTTGATCGCAAATGCCGAT | 0.937
GCTCCTAGGTCAACTGATGGTCAGCTAAAGCTCG | 2.51
AGTCAAAGTTCATCTAGCTAACGTAAGATATGCT | 5.44
TTTCCAAGGTGAGCTGAGGTCGTTGATCCAACTC | 0.913
CCTAGCAGGCCAATCTGGGTTACTCAAGGCTTGA | -0.507
TCTGCTAGGTCAGTAGGTCAGCTAACGAGCTGCC | 4.29
CGTCCAAGGTCAAGGACAGTGAAAGAGACTCGAA | 3.73
CTCAAAAGGTCGTGCTCAGGTGAGTATACCAAAC | 2.75
ACTAGAAGGCCAAGTTTGGGTCACTCAAACAAAG | 0.134
GCAGACAGGTGAGACGCAGGTAACTCAGGGTGGC | -0.532
ACTAGCAGGCCAAGGGTCAATCAAGATTAGTCCG | 8.3
AGTGAAAGTTCATCTAGGTAACGTAAGATATGCT | 4.84
CAAACTAGGTCACAGGAAGGTCAAAGTCCGCATG | 7.73
CGTCCAACGTCAATGCTAGGTCAGTGAAAGCATT | -0.334

Sequence | PBM binding z-score
AATGCAGGGTCACTAGGCCAGAGTAGGTACGAAT | 5.76
ACTGACAGGTGAGTGAAGGTAACTCAGCTGGACG | -0.0738
ACTATTAGTCGACTTAGGGCAACCGATACGACGC | 0.0451
TCATATAGGTAAATGCTAAGTGAAAGTCCGATCT | 2.9
CCTCGGAGGACGACAGGAGGTCAGAGCTGCCAGA | -0.215
CCGACTGAGGCAAGGTTACCATAACGCACAGCCA | 0.134
TTACCAAGGTGAAAGGTCGTCGATGCACGCCTTG | 9
CGAACTAAGTCAAGGACAGTGAATCTCCGCACGC | -0.694
CGTCTAAGGTCAGAGAGGTCAGTGAATGCCGAGT | 3.5
TGAATGAGGTGATAAGATCAGGGAACGTTGCAAA | 0.92
CCTAGCAGGCCAGGGTCACTGAAGCATTTCGCTT | 1.16
TTATATAGGTAAACAGGTGAAAGTCCGTAAGTTA | 4.41
TAGCCTAGGTCCGATCGGGCCAGTATACGCTATA | -1.31
AGAACGAGGGCAGGCTGAGTTGATAGCAGAGTAG | -0.155
GCTTACGGGTCAAAGATTATAGCATGAATAGAAT | 5.77
TCTAGCAGGCCACAGGGTCACTCAAGAGGTACGG | 2.65
TAGCCTAGGTCACTGGGCCAGTATAGTACGCATC | 3.41
TTACCAAGATGAAGGTCGTTGATCCCTCTGTAGA | 1.72
GATATAGGGTCAAGGCCAGAGTACGCGTATTGAT | 5.65
GCGAATGGGGCAAAGCAGGTTACCATAAGGTTGG | -0.292

Each sequence was assayed on PPARg:RXRa DBDmut IVT, anti-RXR (DBD mutation: RXRa K156A/R161A, NR concentration 270 nM, RXRa partner concentration 90 nM) in the same assay as above.
Method in brief: as §1

Sequence | PBM binding z-score
TCTTGTAGATCAAGCAGGTTAATAAAGCCTGAGT | 1.48
CCAGACAGGTGAAAGGTACCTCAGTCTGGTACGC | 1.66
CGTCCAAGGGCATAGGAGGTCAGTGAAGACAGAT | 0.6
CAAACTAGGTCACGATAGGTCAAAGTCGAATGAC | 8.73
TCTCGGAGGACACCAAGGTCAGAGCTTTCCAGAG | 1.32
TCATATAGGTAAAGGTGAAAGGCGAACGATATGA | 4.32
CGAACGAGGGCATGAGTTGATCGCAAATGCCGAT | 2.91
GCTCCTAGGTCAACTGATGGTCAGCTAAAGCTCG | 4.98
AGTCAAAGTTCATCTAGCTAACGTAAGATATGCT | 0.278
TTTCCAAGGTGAGCTGAGGTCGTTGATCCAACTC | 1.18
CCTAGCAGGCCAATCTGGGTTACTCAAGGCTTGA | 3.14
TCTGCTAGGTCAGTAGGTCAGCTAACGAGCTGCC | 4.75
CGTCCAAGGTCAAGGACAGTGAAAGAGACTCGAA | 3.23
CTCAAAAGGTCGTGCTCAGGTGAGTATACCAAAC | 1.02
ACTAGAAGGCCAAGTTTGGGTCACTCAAACAAAG | 0.0334
GCAGACAGGTGAGACGCAGGTAACTCAGGGTGGC | 0.0725
ACTAGCAGGCCAAGGGTCAATCAAGATTAGTCCG | 1.29
AGTGAAAGTTCATCTAGGTAACGTAAGATATGCT | 0.529
CAAACTAGGTCACAGGAAGGTCAAAGTCCGCATG | 8.64
CGTCCAACGTCAATGCTAGGTCAGTGAAAGCATT | 0.0923

Sequence | PBM binding z-score
AATGCAGGGTCACTAGGCCAGAGTAGGTACGAAT | 4.1
ACTGACAGGTGAGTGAAGGTAACTCAGCTGGACG | 0.237
ACTATTAGTCGACTTAGGGCAACCGATACGACGC | 0.19
TCATATAGGTAAATGCTAAGTGAAAGTCCGATCT | 4.03
CCTCGGAGGACGACAGGAGGTCAGAGCTGCCAGA | -0.728
CCGACTGAGGCAAGGTTACCATAACGCACAGCCA | -0.0464
TTACCAAGGTGAAAGGTCGTCGATGCACGCCTTG | 2.84
CGAACTAAGTCAAGGACAGTGAATCTCCGCACGC | 0.868
CGTCTAAGGTCAGAGAGGTCAGTGAATGCCGAGT | 3.8
TGAATGAGGTGATAAGATCAGGGAACGTTGCAAA | 1.64
CCTAGCAGGCCAGGGTCACTGAAGCATTTCGCTT | 0.0332
TTATATAGGTAAACAGGTGAAAGTCCGTAAGTTA | 6.54
TAGCCTAGGTCCGATCGGGCCAGTATACGCTATA | -1.07
AGAACGAGGGCAGGCTGAGTTGATAGCAGAGTAG | 2
GCTTACGGGTCAAAGATTATAGCATGAATAGAAT | 3.85
TCTAGCAGGCCACAGGGTCACTCAAGAGGTACGG | 1.57
TAGCCTAGGTCACTGGGCCAGTATAGTACGCATC | 3.48
TTACCAAGATGAAGGTCGTTGATCCCTCTGTAGA | 0.471
GATATAGGGTCAAGGCCAGAGTACGCGTATTGAT | 4
GCGAATGGGGCAAAGCAGGTTACCATAAGGTTGG | 1.67
